# GDH-TPI inh – GDH-TPI coupling enzyme inhibitors, primary screen, artefact control for M. tuberculosis FBA inhibitor project, biochemical, absorbance, full deck; GDH-TPI coupled enzyme counterscreen, NADH absorbance; inhibition, % at 4.8 µM; 1.2% of 360,000 active; AID 588335, 2011; in the data active = inhibition above about 30%;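 also: 0% = DMSO wells and 100% = wells lacking the enzyme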
# Mtb bLac sens – beta-lactam sensitization of Mtb H37Rv, H37Rv; 0.27% of 330,000 active; M. tuberculosis H37Rv growth with meropenem, percent inhibition; inhibition, % at 25 µM; AID 434955, 2010; call rule not given here;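 also: growth measured after seven days incubation then overnight dye step; 0% = bacteria only wells and 100% = bacteria with antibiotic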
# Mtb FBA inh – Mtb FBA enzyme inhibitors, primary screen, biochemical, fluorescence, strain H37Rv; Fructose-bisphosphate aldolase (Mycobacterium tuberculosis (strain ATCC 25618 / H37Rv)), …; purified M. tuberculosis FBA, fluorescence read-out; inhibition, % at 1 µM; 2.3% of 360,000 active; in the data active = inhibition above about 27%;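 also: 0% = vehicle and 100% = reference inhibitor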
# Target sequence (P9WQA3 whole entry, looked up): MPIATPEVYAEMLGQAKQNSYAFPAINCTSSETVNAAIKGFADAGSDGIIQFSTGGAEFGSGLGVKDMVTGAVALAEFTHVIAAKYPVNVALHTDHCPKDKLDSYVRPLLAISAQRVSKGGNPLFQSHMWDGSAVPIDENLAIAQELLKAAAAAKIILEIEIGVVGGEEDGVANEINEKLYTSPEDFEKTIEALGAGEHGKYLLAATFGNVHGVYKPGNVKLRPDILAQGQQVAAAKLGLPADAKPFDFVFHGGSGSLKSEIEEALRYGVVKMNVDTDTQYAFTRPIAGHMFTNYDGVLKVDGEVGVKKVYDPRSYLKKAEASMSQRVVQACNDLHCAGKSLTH
# Rv3671c protease – Rv3671c serine protease inhibitors, primary screen, biochemical, fluorescence polarization, M. tuberculosis H37Rv; 0.048% of 320,000 active; inhibition, % at 5.96 µM; AID 2606, 2010; P9WHR9; in the data active = inhibition above about 38%;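 also: extracellular domain of Rv3671c used as enzyme; 0% = enzyme with DMSO and 100% = no enzyme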
# FadD28 FP inh – inhibitors of FadD28 bisubstrate probe binding, primary screen, biochemical, fluorescence polarization, single point | Mycobacterium tuberculosis FadD28 fatty-acid-AMP ligase | inhibition, % at 12.5 µM | 0.22% of 360,000 active | AID 588549, 2011; in the data active = inhibition above about 8.5%, passing the limit was not always enough; inconclusive = no clear call, values can overlap the other calls
# Mtb UGM inh – M. tuberculosis UGM enzyme inhibitors, primary screen, biochemical, fluorescence polarization, single point. purified UGM, fluorescence polarization probe displacement. UDP-galactopyranose mutase (Mycobacterium tuberculosis (strain ATCC 25618 / H37Rv)), …. 0.06% of 320,000 active. inhibition, % at 10 µM. AID 504406, 2011; in the data active = inhibition above about 10%, passing the limit was not always enough; inconclusive = no clear call, values can overlap the other calls
# Numbers without * were called inactive; u = inconclusive; x = no result given; + = active, no number. Hits are enriched below; roughly 3.7% of the tested compounds scored in any of these assays.
SMILES,GDH-TPI inh,Mtb bLac sens,Mtb FBA inh,Rv3671c protease,FadD28 FP inh,Mtb UGM inh
O=C(NN=Cc1ccc(N(CCCl)CCCl)cc1)c1cc(=O)[nH]c(=O)[nH]1,50*,x,-3,x,-3,x
Cc1c(C)c2c(OCC(=O)N3CCC(C(N)=O)CC3)cc3c(c2oc1=O)CCC(C)(C)O3,27,-1,+,-10,2,0
N#CCN(C(=O)CSc1nnc(C2CC2)n1C1CC1)c1ccccc1,4,x,5,x,-1,x
CC(=O)Nc1cccc(-c2nc3ccccc3o2)c1,-6,1,7,-2,0,2
Cc1c(Cl)cccc1N(CC(=O)NC(C)c1ccccc1)S(C)(=O)=O (configuration not stated),-5,-3,1,-6,3,1
Cc1ccc(-c2nc3ccc(Br)cn3c2Cc2ccsc2)cc1,x,x,2,x,1,x
CCS(=O)(=O)c1ccc2oc(SCC(=O)c3c(N)n(C4CC4)c(=O)[nH]c3=O)nc2c1,-5,-1,-1,-4,-2,-1
Cc1cc(C(F)(F)F)c(C#N)c(=O)[nH]1,15,16,137*,0,-1,4
CCN1CCN(c2ccc(S(=O)(=O)N3CCCCC3)cc2NC(=O)/C=C/c2ccc(Cl)cc2)CC1,-3,x,10,x,-12,x
COc1ccc(C(CNC(=O)CNC(=O)c2cccc(F)c2)N2CCOCC2)cc1 (configuration not stated),7,x,6,x,-2,x
O=C(O)/C=C/C(=O)c1ccc2c(c1)CCc1ccccc1-2,32*,28,5,-4,-5,3
Nc1cccc(N2C(=O)c3cccc4c(N)ccc(c34)C2=O)c1,2,-5,-10,6,0,29*
CCOC(=O)C1(C)CCCN(C(=O)c2cc(F)cc(F)c2)C1 (configuration not stated),-6,x,-1,x,-4,x
Cc1nc(C)c(C(=O)N/N=C/c2cn(C)c3ccccc23)s1,34*,-2,-2,0,0,0
O=[N+]([O-])c1cc([N+](=O)[O-])c(N2CCOCC2)cc1NCc1ccccc1,31*,u,-4,-11,-2,-1
CC(=O)NS(=O)(=O)c1ccc(NC(=O)/C=C/c2cn(-c3ccccc3)nc2-c2ccccc2)cc1,43*,36,-4,-166,-6,-2
Cc1ccc(-c2cc(C(=O)N3CCOCC3)c3ccccc3n2)o1,22,-5,120*,-6,0,2
N#C/C(=C\c1ccc(OCC(N)=O)cc1)C(=O)NC1CC1,45*,-7,-4,3,-3,0
CCCC(=O)Nc1cccc(Oc2ccc3c(c2)C(=O)NC3=O)c1,9,-2,1,-7,0,0
Cc1cc2nc(-c3ccc(NC(=O)C(C)C)cc3)oc2cc1C,10,-1,138*,-24,1,-1
NC(=O)c1cc2nc(-c3ccco3)cc(C(F)(F)F)n2n1,28,1,24,11,-1,-3
O=C(Nc1ccc(F)cc1)C1CCN(S(=O)(=O)c2ccc3[nH]c(=O)oc3c2)CC1,-8,3,-1,8,-3,1
N#C/C(=C\N1CCN(Cc2ccc3c(c2)OCO3)CC1)c1nc2ccccc2s1,26,90,1,1,-1,2
Cc1cc(C(=O)N/N=C/C=C/c2ccccc2)c(C)o1,32*,6,-2,1,-1,-1
COc1ccc(Cl)cc1CNC[C@H]1O[C@@H](n2cnc3c(=O)[nH]c(N)nc32)[C@H](O)[C@@H]1O,x,x,-4,x,-1,x
SMILES,GDH-TPI inh,Mtb bLac sens,Mtb FBA inh,Rv3671c protease,FadD28 FP inh,Mtb UGM inh
Clc1ccc2nc3ccccn3c2c1,8,81,178*,4,-3,-5
COc1ccc([C@H]2CC(=O)C=C(c3ccc(NC(C)=O)cc3)C2)cc1OC,37*,5,7,-9,-2,2
COc1ccc2c(c1)CCC1(C)CC(=O)C(Br)=C21 (configuration not stated),42*,x,+,x,-2,x
CC(C)C[C@H](NC(=O)N1CCn2c1nc1ccccc12)C(=O)NC1CCCCC1,-11,2,1,2,-5,2
CC(=NNC(=O)CSCC(=O)NN=C(C)c1ccccc1)c1ccccc1,6,x,0,x,1,x
CCOC(=O)C1=C(C)N(CCCC(=O)O)C(=O)NC1c1ccccc1OC(=O)c1cccs1 (configuration not stated),x,-4,x,2,x,0
O=C(NCC1CCCO1)c1ccc(Cl)c(NS(=O)(=O)c2ccc(F)cc2)c1 (configuration not stated),4,x,0,x,-2,x
COc1ccc(C=NNC(=O)NN=Cc2ccc(OC)c(OC)c2)cc1OC,48*,x,2,x,-2,x
O=C(O)c1ccc2c(c1)[C@@H]1C=CC[C@@H]1[C@H](c1ccccn1)N2,4,5,3,28,19*,1
CN1/C(=C/C(=O)COC(=O)C2COc3ccccc3O2)C(C)(C)c2ccccc21 (configuration not stated),32*,x,3,x,0,x
CC(=O)C1CCC2C3CCC4CC(=O)CCC4(C)C3C(C)(O)CC12C (configuration not stated),5,x,3,x,x,x
N#Cc1c(N)n(CCNC(=O)c2cccs2)c2nc3ccccc3nc12,9,-17,+,-6,0,2
O=C(c1ccco1)N1CCN(c2ncnc3scc(-c4ccc(Cl)cc4)c23)CC1,1,x,-3,x,-3,x
O=C(N/N=C/c1ccc(-c2ccc([N+](=O)[O-])cc2)o1)c1cccnc1,33*,94,-5,2,-3,2
Cc1cn(CC(=O)NCc2ccc3c(c2)OCO3)c(=O)[nH]c1=O,-8,x,1,x,-2,x
Cc1ccc2nc3c(cc(C(=O)NCCc4ccccc4)c(=N)n3CCN3CCOCC3)c(=O)n2c1,3,8,188*,-10,-16,1
COc1ccc(C=NNc2ccc(S(=O)(=O)Nc3ccccc3C(=O)O)cc2[N+](=O)[O-])c(OC)c1,18,-5,-5,27,32*,3
CN(C(=O)CSC1=NCCS1)c1ccccc1,2,-5,-1,-3,0,0
CCCc1[nH]n(-c2ccc([N+](=O)[O-])cc2)c(=O)c1C=NCCCn1ccnc1,32*,6,-1,-8,-1,1
C=CCn1c(O)c(N=NC(=O)CNC(=O)/C=C/c2ccco2)c2ccccc21,35*,2,-6,-5,-4,1
CN1CCN(Cc2c(O)ccc3c(=O)c(Oc4ccccc4Cl)c(C(F)(F)F)oc23)CC1,13,-1,-2,-3,-2,1
COc1cc(NS(=O)(=O)c2ccc(C)cc2)c2c(c1N)C(=O)c1ccccc1C2=O,7,x,-1,x,0,x
CC(=O)Nc1ccc(/C=N/NC(=O)c2cc3cc(C)ccc3nc2C)cc1,38*,-3,0,-5,0,-2
Cc1ccc(C(=O)Nn2c(O)c(C=C3N=c4ccccc4=N3)sc2=S)cc1,11,19,-11,-5,2,-1
CCOC(=O)c1cc(-c2cccs2)nc2c1c(C)nn2-c1ccccn1,37*,96,23,-3,-5,-2
